The campaign covered roughly 2,100 compounds. About 1,100 (52%) were called active. Roughly 27% stayed inconclusive and do not appear here. The set was probably picked from earlier hits. The list shows a part of the results. Unmarked numbers belong to inactive results. Calls follow the shape of the dose curve; as a rule, active = well fitted inhibition curve with a large enough effect; inconclusive = small, poorly fitted or top-dose-only effect; inactive = no such curve, though single readings can be large or run the other way.
Molecular target: DNA dC->dU-editing enzyme APOBEC-3G (Homo sapiens) (UniProt Q9HC16)
Assay: qHTS for inhibitors of Vif-A3G interactions: Cherry picks counterscreen;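 also: hits raise yellow fluorescence by blocking Vif-driven A3G-eYFP degradation; nearly all actives have a fitted effect of over 70% in size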;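 as to max response: max response given as percent of control signal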
Conditions: HeLa A3G-eYFP + Vif (tagged APOBEC3G with the HIV-1 protein that degrades it), eYFP fluorescence, 24 h
Outline: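 Readout is eYFP fluorescence (488 nm excitation, 500-530 nm emission) measured on Acumen Explorer after 24 h compound exposure, several concentrations, at 37 deg C. Cells: HeLa stably co-expressing Vif and C-terminally eYFP-tagged A3G; MG132 positive control.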
Potency is read from the fitted curve at half-maximal effect.

Sequence of DNA dC->dU-editing enzyme APOBEC-3G (Homo sapiens) (Q9HC16 whole entry, looked up): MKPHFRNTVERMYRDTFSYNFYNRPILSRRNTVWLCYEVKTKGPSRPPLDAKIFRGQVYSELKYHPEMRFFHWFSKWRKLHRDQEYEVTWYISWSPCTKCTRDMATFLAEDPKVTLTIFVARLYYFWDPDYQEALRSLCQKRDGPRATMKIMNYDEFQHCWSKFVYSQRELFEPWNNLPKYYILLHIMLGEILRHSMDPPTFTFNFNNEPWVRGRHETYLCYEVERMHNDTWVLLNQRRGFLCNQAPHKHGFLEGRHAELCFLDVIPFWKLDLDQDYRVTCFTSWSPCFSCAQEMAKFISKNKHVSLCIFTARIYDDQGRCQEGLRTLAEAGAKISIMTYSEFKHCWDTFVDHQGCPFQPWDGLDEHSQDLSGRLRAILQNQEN

Structure (SMILES) | max response | Potency
CCOC(=O)Nc1cc2c(c(N)n1)N=C(c1ccccc1)CN2 |  | 0.058 µM (active)
Cc1cc(C)c(C(=O)N(CCN(C)C)CC2CCCN(Cc3ccccc3F)C2)o1 (configuration not stated) | 0.428% | 
CCN(CC)c1nc(C=Cc2ccc(N(C)C)cc2)c2nccnc2n1 |  | 0.651 µM (active)
C=C(NC(=O)C(=C)NC(=O)c1csc(C2=NC3c4csc(n4)C4NC(=O)c5csc(n5)C(C(C)(O)C(C)O)NC(=O)C5CSC(=N5)/C(=C/C)NC(=O)C(C(C)O)NC(=O)c5csc(n5)C3(CC2)NC(=O)C(C)NC(=O)C(=C)NC(=O)C(=C)NC(=O)C(C(C)C)NC2C=Cc3c(C(C)O)cc(nc3C2O)C(=O)OC4C)n1)C(N)=O (configuration not stated) |  | 7.04 µM (active)
CC(=O)Nc1ccc(-c2ccnc3c2CC(C(=O)Nc2cccc(N(C)C)c2)O3)cc1 (configuration not stated) |  | 9.94 µM (active)
CC(=O)Nc1ccc(-c2ccnc3c2CC(C(=O)NCc2cccc(Cl)c2)O3)cc1 (configuration not stated) |  | 3.14 µM (active)
COc1ccc(-c2cnnc(N/N=C/c3ccc(O)c(OC)c3)n2)cc1 |  | 8.86 µM (active)
Nc1ccccc1/C=C/c1ccnc2ccccc12 |  | 16.4 µM (active)
Cc1ccc(S(=O)(=O)N2CCCCC2)cc1NC(=O)Cn1ncc(Cl)c(Cl)c1=O |  | 12.5 µM (active)
CC(/C=C/c1ccc(N(C)C)cc1)=N\N=C(/N)SC1CC(=O)N(c2ccc(C(=O)O)cc2)C1=O (configuration not stated) | -29.3% | 
Fc1cccc(F)c1/C=N/NC(=S)Nc1cccnc1 | -2.63% | 
C/C(=N\NC(=S)NCc1ccccc1)c1cccs1 | -28.6% | 
CCCOc1ccc(N)cc1N | -27.6% | 
Cc1ccc(O)c(NC(=O)c2cc(-c3ccccc3O)no2)c1 |  | 23.1 µM (active)
Cn1cc(/C=C2\SC(=S)N(NC(=O)c3cccc(Cl)c3)C2=O)c2ccccc21 |  | 8.2 µM (active)
CC(CC(=O)Nc1ccc2c(c1)c(=O)n(C)n2Cc1ccc(F)cc1)c1ccccc1 (configuration not stated) | -26% | 
COc1cc(N2CCCC2)c(OC)cc1/C=C1/NC(=S)NC1=O | 60.5% | 
Cn1c(=O)c2c(nc(NC3CCCC3)n2C)n(C)c1=O | -1.35% | 
CN(C)c1ccc(/C=C/C=C/c2ccnc3ccccc23)cc1 |  | 4.61 µM (active)
ClCc1nc2ccccc2n1Cc1ccccc1 |  | 20.6 µM (active)
COc1cc(N2CCCC2)c(OC)cc1/C=C(/C#N)c1ccc(Br)cc1 |  | 1.64 µM (active)
c1ccc(-c2cnn3c(-c4ccccc4)c(-c4ccccc4)nc3n2)cc1 |  | 2.59 µM (active)

Structure (SMILES) | max response | Potency
CCN(CC)c1ccc2cc(-c3nnc(-c4ccccc4)o3)c(=O)oc2c1 | 49.6% | 
COc1cc(CCC(=O)Nc2nnc(C)s2)cc(OC)c1OC |  | 8.86 µM (active)
C[C@@H]1O[C@@H](O[C@@H]2C(=O)c3c(O)cc(O)cc3O[C@H]2c2ccc(O)c(O)c2)[C@H](O)[C@H](O)[C@H]1O | -0.692% | 
Cc1ccsc1/C=N\NC(=O)c1n[nH]c2c1CCC2 |  | 7.04 µM (active)
CCCCOc1ccc(/C=C/C2=CC(C)(C)NC(=S)N2)cc1OCC | -1.97% | 
COc1cc(/C=C(\C#N)c2nc3ccccc3[nH]2)ccc1O |  | 2.31 µM (active)
O=C(N/N=C/c1sc(=O)n(Cc2ccc(Br)cc2)c1Cl)c1ccco1 | -16.3% | 
COc1ccccc1C=CC(=O)C=Cc1ccccc1OC |  | 6.27 µM (active)
Cc1cccn2c(=O)c3cc(C#N)c(=NC(=O)c4cccs4)n(CCCOC(C)C)c3nc12 | -8.85% | 
CCc1ccc(C2=NN(S(C)(=O)=O)C(c3cccs3)C2)cc1 (configuration not stated) |  | 14 µM (active)
CCCC(=O)NC(c1ccc(OC)cc1)c1ccc2cccnc2c1O (configuration not stated) | -9.5% | 
CCC(=Nc1ccccc1O)C1=C(O)CC(c2ccccc2)CC1=O (configuration not stated) | 16.4% | 
O=[N+]([O-])c1ccc(N/N=C/c2c[nH]c3ccccc23)c(S(=O)(=O)Nc2ccc(Cl)cc2)c1 |  | 23.1 µM (active)
CC(C)CCNC(=O)c1ccc2c(c1)NC(=O)C(CS(=O)(=O)Cc1cccc(Br)c1)N2 (configuration not stated) | 2.76% | 
Oc1ccc(-c2nc(-c3ccc(O)c(O)c3)cs2)cc1 |  | 0.994 µM (active)
COc1ccc(/C=C/C=C2\NC(=S)NC2=O)cc1 | -11.7% | 
O=C1/C(=C/c2ccc(O)cc2)SC(=S)N1CC1CCCO1 (configuration not stated) | -5.85% | 
CCOc1ccc(CN2C(=O)c3ccccc3Sc3ccc(C(=O)O)cc32)cc1 |  | 4.61 µM (active)
Cn1cccc1/C=C1\SC(=Nc2cccc(O)c2)NC1=O |  | 11.2 µM (active)
Cc1ccc2nc(C)c(C(=O)NN=C3CCCCCC3)n2c1 | -10.3% | 
CC1=CC(C)(C)NC(=S)N1c1ccc2ccccc2c1 | 5% | 
CCCC(=O)NC1=C(Cl)C(=O)c2ccccc2C1=O | 62.1% | 

Structure (SMILES) | max response | Potency
CC1CCN(C(=O)C(C)Sc2nc(-c3ccccc3)cc(C(F)(F)F)n2)CC1 (configuration not stated) | 2.38% | 
COc1ccc(-c2csc(NC(=S)NC(=O)/C=C/c3ccco3)n2)cc1Br |  | 3.14 µM (active)
COc1ccccc1NS(=O)(=O)c1cc([N+](=O)[O-])ccc1N/N=C/c1c[nH]c2ccccc12 |  | 9.2 µM (active)
CCOC(=O)CCSc1nc(C)cc(C(F)(F)F)c1C#N |  | 12.5 µM (active)
CCOC(=O)c1c(C)nc2sc(C(=O)Nc3ccc(OC)cc3)c(N)c2c1-c1ccc(OC)cc1 |  | 1.98 µM (active)
Cc1cccc2cc3c(N)c(C(=O)N4CCCc5ccccc54)sc3nc12 |  | 9.2 µM (active)
Fc1ccc(CNc2nc3ccccc3n3nnnc23)cc1 |  | 23.1 µM (active)
O=C(NNC1=Nc2cccc3cccc1c23)c1ccc(Br)cc1 |  | 23.1 µM (active)
O=C1c2ccccc2-c2onc3c(N4CCN(C5CCCCC5)CC4)cc(NCCO)c1c23 |  | 2.59 µM (active)
COc1cc(/C=C2\COC/C(=C\c3cc(OC)c(OC)c(OC)c3)C2=O)cc(OC)c1OC |  | 3.14 µM (active)
Cc1c(C(=O)C(=O)N2CC=C(c3ccccc3)CC2)c2ccccc2n1C |  | 7.04 µM (active)
O=C(NC1CCCCC1)c1cccc2c1C(=O)c1ccc(N3CCC(Cc4ccccc4)CC3)cc1S2(=O)=O |  | 15.8 µM (active)
Cc1cc(/C=C2\SC(=S)N(Cc3ccco3)C2=O)c(C)n1-c1ccccc1 |  | 23.1 µM (active)
CCN(CC)c1cc(C)c(/C=C/c2ccnc3ccccc23)cc1C |  | 16.4 µM (active)
COCCNC(=S)N/N=C(\C)c1ccccc1O | 6.88% | 
COc1ccc(NC(=O)c2sc3nc4c(cc3c2N)CN(Cc2ccccc2)CC4)c(OC)c1 |  | 18.4 µM (active)
CCOC(=O)c1ccc(NC(=O)CSc2nc(-c3cccs3)cc(C(F)(F)F)c2C#N)cc1 |  | 23.1 µM (active)
COc1ccc(-c2cc(NC(C)=O)c3ncc(-c4cc(OC)c(OC)c(OC)c4)n3c2)cn1 |  | 5.59 µM (active)
CCOC(=O)Nc1ccc2c3c(cccc13)-c1ccccc1-2 |  | 2.31 µM (active)
Cc1cc(C)n(-c2nnc3n2N=C(c2c[nH]c4ccccc24)CS3)n1 |  | 6.27 µM (active)
Cc1sc(-c2cc3c([nH]c2=O)CC(c2ccccc2)CC3=O)nc1-c1ccc(Cl)cc1 (configuration not stated) |  | 1.3 µM (active)
CCOC(=O)c1cc(-c2ccccc2C)n(CC2CC(c3ccc(OC)cc3)=NO2)n1 (configuration not stated) | -3.65% | 

Structure (SMILES) | max response | Potency
CCCCn1c(N)c(N(Cc2ccccc2OC)C(=O)c2ccc([N+](=O)[O-])s2)c(=O)[nH]c1=O | -2.93% | 
COc1ccc2nc(Nc3nc(CSc4ccc(C)cc4)cc(=O)[nH]3)nc(C)c2c1 | -26.4% | 
Cc1cc([N+](=O)[O-])ccc1-c1ccc(/C=N/NC(=O)c2ccc(Br)o2)o1 |  | 20.6 µM (active)
COc1cc(/C=C(/C#N)c2nc3ccccc3[nH]2)ccc1OCC(=O)Nc1ccccc1C(C)C |  | 13 µM (active)
COc1cccc(/C=N/n2c(C3CCCCC3)n[nH]c2=S)c1O | 12.3% | 
N#CC1=C(N)Oc2cc(N)ccc2C1c1ccccc1F (configuration not stated) |  | 9.94 µM (active)
C=C(C(=O)c1ccccc1)C(NC(C)(C)C)c1ccccc1 (configuration not stated) |  | 14 µM (active)
CCc1ccc(/C=N/NC(=O)c2cc(-c3ccncc3)nc3ccccc23)s1 |  | 3.53 µM (active)
Cc1ccc(C2=NN(S(=O)(=O)c3ccccc3)C(c3ccccc3O)C2)cc1 (configuration not stated) |  | 13 µM (active)
CC(=O)c1cccc(-c2ccnc3c2CC(C(=O)NCC2CCOCC2)O3)c1 (configuration not stated) |  | 5.59 µM (active)
CCN(CC(=O)Nc1ccccc1-c1ccccc1)Cc1nc2ccccc2c(=O)[nH]1 |  | 12.5 µM (active)
O=C(c1ccc(CS(=O)c2ccccc2Cl)o1)N1CCN(c2ccccc2F)CC1 (configuration not stated) |  | 2.91 µM (active)
O=C(C[n+]1cccc2cc(Cl)ccc21)c1ccc2ccccc2c1 |  | 23.1 µM (active)
COC(=O)Nc1ccc(S(=O)(=O)N2CCCc3ccccc32)cc1 |  | 3.53 µM (active)
CN(C)c1ccc(C2C=C(c3ccccc3)Nc3nnnn32)cc1 (configuration not stated) |  | 23.1 µM (active)
COc1ccc(S(=O)(=O)Nc2cccc(-c3ccc4nncn4n3)c2)cc1F |  | 4.44 µM (active)
Cc1ccc2nc3sc(C(=O)N4CCCc5ccccc54)c(N)c3cc2c1 |  | 7.9 µM (active)
CCCCn1c(N)c(N(CCC(C)C)C(=O)c2ccc([N+](=O)[O-])o2)c(=O)[nH]c1=O | -4.38% | 
COc1cc(/C=C2/SC(=S)N(Cc3ccccc3)C2=O)cc(OC)c1O |  | 12.5 µM (active)
COC(=O)C1=C(Nc2ccc(C)cc2)C=C(C)C(C(=O)OC)C1c1cccc(OC)c1 (configuration not stated) |  | 11.2 µM (active)
CCOc1cc(/C=C(\C#N)c2nc(-c3cccs3)c(NC(C)=O)s2)ccc1O | 51.1% | 
